Assay outcomes deposited in PubChem by National Center for Advancing Translational Sciences (NCATS).
NPC1 prom act: activates the NPC1 promoter; Huh7 NPC1 promoter luciferase reporter, 24 h; Potency, µM (titrated, usually from 9.22 µM), without a hit: at the top dose activation, most hits filed as activators; actives 2.4% (n = 320,000); AID 485313; also: % of control where 0% means no effect; nearly all actives have a fitted effect of over 60% in size
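Huh7 reporter cells (NPC1 promoter driving luciferase) are dosed with compound for 24 h at 37 °C, 5% CO2; luciferase detection reagent is then added and luminescence measured after 10 min at ambient temperature.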
ELG1 genotoxic: induces genotoxicity in HEK293T cells with luciferase-tagged ELG1. HEK293T ELG1-luciferase reporter, luminescence, 16 h. Potency, µM (top dose mostly 46 µM), inactives show at the highest dose activity change, positive = activation, hits mostly activators. actives 1.3% (n = 330,000); also: % of control where 0% means no effect; nearly all actives have a fitted effect of over 60% in size
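HEK293T cells expressing luciferase-tagged ELG1 were treated with compound or DMSO for 16 hr at 37°C. Luciferase activity was then read after 30 min with ONE-Glo at room temperature; rising signal flags genetic stress.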
FLuc counter: firefly luciferase modulation, counter-screen for miR-21 project | P08659 | purified FLuc, Km substrates, luminescence inhibition | Potency, µM (top dose mostly 57.5 µM), for the others: at the top dose activity change, negative = inhibition, most hits filed as inhibitors | actives 6.9% (n = 360,000);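 also: plate controls were vehicle for no effect and reference inhibitor for full effect; nearly all actives have a fitted effect of over 55% in size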
Target sequence (P08659 whole entry, looked up): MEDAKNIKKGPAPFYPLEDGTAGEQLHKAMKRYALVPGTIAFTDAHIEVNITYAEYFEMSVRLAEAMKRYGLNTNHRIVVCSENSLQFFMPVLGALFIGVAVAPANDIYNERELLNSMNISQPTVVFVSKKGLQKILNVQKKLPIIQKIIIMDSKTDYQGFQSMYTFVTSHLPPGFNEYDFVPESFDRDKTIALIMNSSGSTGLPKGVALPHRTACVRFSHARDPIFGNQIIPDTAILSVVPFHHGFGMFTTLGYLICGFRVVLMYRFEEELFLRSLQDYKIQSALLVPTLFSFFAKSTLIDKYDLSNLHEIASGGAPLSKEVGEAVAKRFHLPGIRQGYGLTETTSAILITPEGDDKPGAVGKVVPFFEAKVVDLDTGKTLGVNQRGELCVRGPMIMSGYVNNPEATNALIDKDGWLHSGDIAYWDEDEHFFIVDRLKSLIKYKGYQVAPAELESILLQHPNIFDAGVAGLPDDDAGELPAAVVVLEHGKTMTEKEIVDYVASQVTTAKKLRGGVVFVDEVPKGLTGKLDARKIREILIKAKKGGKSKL
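Biochemical qHTS of compounds, final roughly 60 µM downward over six points, against 10 nM purified firefly luciferase using Km concentrations of substrates (10 uM D-luciferin, 10 uM ATP) in Tris acetate pH 7.5 buffer; luminescence output.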
Rab9 promoter act: activates the Rab9 promoter | Huh7 Rab9 promoter-luciferase reporter, luminescence, 24 h | actives 2.8% (n = 320,000) | Potency, µM (titrated, usually from 9.22 µM), without a hit: at the top dose activation, negative = inhibition, usual class: activators | AID 485297; also: % of control where 0% means no effect; nearly all actives have a fitted effect of over 60% in size
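Luciferase signal after 10 min detection reagent at ambient indicates Rab9 promoter upregulation; stably transfected Huh7 cells were treated 24 h with compound in DMSO at 37 °C, 5% CO2.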
ELG1 DNA repair: inhibitors of ELG1-dependent DNA repair in HEK293T cells. Potency, µM (top dose mostly 46.1 µM), inactives show at the top dose activity change, negative = inhibition, most hits filed as inhibitors. AID 504467. HEK293T ELG1-luciferase reporter, luminescence, 16 h; DNA damage induced by 5-fluorouridine. actives 2.3% (n = 330,000); also: % is scaled to controls: 0 for no effect and ±100 for the full control effect; nearly all actives have a fitted effect of over 55% in size
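Overnight (16 hr) co-exposure of 2,000 cells/well to 5-fluorouridine and compound at 37 °C preceded detection. Luciferase was quantified via ONE-Glo luminescence; loss of signal denotes inhibition.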
SMN2 splice enh: enhancers of SMN2 splice variant expression; HEK293 SMN2-luciferase splicing reporter, luminescence, 30-36 h; Potency, µM (highest dose often 46.1 µM), without a hit: at the highest dose activity change, positive = activation, hits mostly activators; actives 2.8% (n = 210,000); AID 1458; also: % of control where 0% means no effect; nearly all actives have a fitted effect of over 55% in size
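HEK293 cells carry an SMN2 […]–luciferase reporter in which exon 7 inclusion puts luciferase in frame. Cells were plated 10-12 h before compound addition, then incubated 30-36 h at 37C. ONE-Glo luminescence was read; sodium butyrate at 4.5 mM final served as control.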
The depositor's hits bear a star; ? = inconclusive; · = no result shown; [ ] = another dose, or the depositor's remark. Compounds with a hit are over-represented: about 9.2% of the library has one in this group of screens. Calls follow the shape of the dose curve; as a rule, active = well fitted curve in the direction sought with a large enough effect; inconclusive = small, poorly fitted or top-dose-only effect, or another doubt; inactive = no such curve, though single readings can be large; an effect the other way counts as inactive or inconclusive. Potency is read from the fitted curve at half-maximal effect.

SMILES	NPC1 prom act	ELG1 genotoxic	FLuc counter	Rab9 promoter act	ELG1 DNA repair	SMN2 splice enh
C=CCNC(=O)/C(C#N)=C/c1ccc(SC)cc1	0%	11%	12µM*	3%	-18%	0%
CCOC(=O)c1c(C)oc2nc(C)nc(Nc3ccc(C)c(Cl)c3)c12	·	·	-3%	·	·	·
CC1CCN(c2oc(-c3cccc4ccccc34)nc2C#N)CC1	?	?	?	?	?	11µM*
COc1ccccc1-c1cc(C(=O)NCc2ccco2)no1	14%	9%	15µM*	0%	?	1%
COc1nc(C)ccc1-c1noc(-c2cccs2)n1	0.56µM*	?	1.5µM*	0.5µM*	?	·
O=C1C2C3C=CC(C3)C2C(=O)N1c1ccc2ccccc2n1 (stereo not given)	1%	1%	?	2%	20%	-1%
COc1ccc(Oc2ncc3nc(-c4cccs4)c(=O)n(Cc4cccc(OC)c4)c3n2)cc1	·	·	·	·	·	-8%
CCN1CCN(c2csc3ccc(Cl)cc3c2=O)CC1	·	·	15µM*	·	·	·
O=C(NCc1ccccc1F)c1ccc(CN2CC(=O)N3CCCCC3C2=O)cc1 (stereo not given)	·	·	-2%	·	·	·
Cc1cc(O)c(C(=O)Cc2csc(C)n2)c(O)c1	?	?	27µM*	4µM*	?	?
Nc1ccc(N2CCN(c3ccc(F)cc3)CC2)cc1	14%	-6%	1%	1%	6.5µM*	-18%
COc1ccc2cc(-c3ccon3)ccc2c1	?	?	3µM*	?	?	·
O=[N+]([O-])c1ccc2ncnc(Nc3ccc4c(c3)OCCO4)c2c1	14%	-9%	0%	0%	?	-1%
Cc1cccc(-n2cnc3sc(C)c(C)c3c2=O)c1	1%	8%	-12%	12%	?	·
C/C(=N\NC(=O)C12CCC(C)(C(=O)O1)C2(C)C)c1ccccc1O (stereo not given)	-4%	5%	-11%	-32%	21µM*	·
CCN(CC)C(=O)c1cc2c(=O)c3cc(Cl)ccc3oc2nc1C	0%	7%	?	1%[1.84 µM]	0%	11%
CC(=O)c1cccc(NC(=S)NC(=O)c2ccccc2Cl)c1	16%	4%	?	11%	24%	17%
CCN(c1ccccc1)S(=O)(=O)c1nnc(NC(=O)C(C)(C)C)s1	1%	-1%	2%	-4%	7.3µM*	·
Cc1ccc(C(=O)c2oc3ccccc3c2NC(=O)Cc2coc3c(C)c(C)ccc23)cc1	·	·	-4%	·	·	-5%
CCCCCCCCC[n+]1cccc2c3ccccc3ccc21	-49%	-10%	5%	-42%	?	-69%
COc1ccc(-c2cc(C(=O)NCCCn3ccnc3)c3ccccc3n2)c(OC)c1	-2%	3%	-4%	-2%	-8%	·
O=C(Nc1ccccn1)c1ccc(Br)c(S(=O)(=O)N2CCCCC2)c1	1%	-5%	2%	-5%	-6%	-4%
Cc1cccc(/C=N/NC(=O)c2ccccc2OCc2cccc(Br)c2)n1	15%	-4%	19µM*	0%	16µM*	·
COc1ccccc1NC(=O)c1ccc(CSc2ncccn2)cc1	-1%	5%	17µM*	-1%	17%	·
CCOc1cc2[nH]c(=O)n(CCCCC(=O)N3CCN(c4ccc(OC)cc4)CC3)c(=O)c2cc1OCC	·	·	-1%	·	·	·
SMILES	NPC1 prom act	ELG1 genotoxic	FLuc counter	Rab9 promoter act	ELG1 DNA repair	SMN2 splice enh
Clc1cc(Cl)c2nc(N3CCOCC3)sc2c1	26%	?	17µM*	?	?	?
COc1ccc(C(=O)NCC(=O)OCC(=O)NC23CC4CC(CC(C4)C2)C3)cc1	·	4%	·	·	?	·
CCOC(=O)c1c(C)n(C)c2ccc(OCC(O)Cn3nc(C)c(Br)c3C)cc12 (stereo not given)	-1%	-9%	-10%	0%	21µM*	3%
COc1ccc(C2C(=O)c3ccccc3C2=O)cc1OC	28%	-4%	8.5µM*	?	?	·
Cc1ccc2oc(=O)c(-c3nc4ccc(C)cc4[nH]3)cc2c1	·	·	3%	·	·	·
Cc1ccccc1NC(=O)c1sc2nc3n(c(=O)c2c1C)CCC3	·	·	-3%	·	·	·
COc1ccc(CCNC(=O)Cn2nnc(C(=O)Nc3ccc(Br)cc3)c2N)cc1OC	-1%	-3%	9.5µM*	-7%	?	·
CC(C)CNS(=O)(=O)c1cc(C(=O)O)c(Cl)cc1Cl	-4%	2%	-1%	-2%	?	·
N#Cc1nc(Nc2cccc(Cl)c2)c2ncn(C3CCCC3)c2n1	3.5µM*	?	1.3µM*	1%	?	·
O=C(COc1ccc(Br)cc1Br)NC(=O)NC1CCCC1	3.5µM*	?	9.5µM*	3.5µM*	?	14µM*
CC1Oc2ccccc2C=C1/C=N/NC(=O)[C@@H](C)NC(=O)OC(C)(C)C (stereo not given in full)	-3%	-7%	-22%	0%	-16%	·
COc1ccc(C(=O)N/N=C/c2ccc(OC)c(COc3ccccc3)c2)cc1	1%	3%	-1%	1%	12%	·
N#Cc1c(C(F)(F)F)cc(-c2cccs2)nc1SCC(=O)Nc1ccc(Cl)cc1	·	·	-5%	·	·	-11%
O=C(N/N=C/c1cccc(OC2CSC2)c1)c1ccccc1O	10%	2%	6.7µM*	11%	?	9%
C=CCc1ccc(OCC(O)CO)c(OC)c1 (stereo not given)	13%	8%	-11%	5%	?	-23%
CC(=O)c1ccc(NC(=O)/C(Cl)=C/c2ccccc2)cc1	3.5µM*	8.2µM*	0.95µM*	4µM*	?	?
COCCNc1nc2ccccc2n1CC(=O)c1ccc(OC)c(OC)c1	0%	-5%	-1%	-1%	-26%	·
O=C(N/N=C/c1ccccc1)c1sccc1OCc1ccc(F)cc1	-2%	2%	19µM*	0%	-16%	-17%
COC(=O)c1cc(-c2ccc(Cl)cc2)n[nH]1	-9%	7%	?	11%	?	·
COc1ccccc1CNC(=O)c1cccc(NC(=O)c2ccccc2)c1	1%	-9%	?	2%	?	-3%
Cc1ccccc1-c1nc(CN2CCC(C(=O)NC(C)C)CC2)c(C)o1	·	·	-1%	·	·	-8%
CCC(C)(C)C1CCC2(CC1)NC(=S)N(c1ccccc1)N2 (stereo not given)	-1%	?	?	-3%	8.2µM*	·
O=C(Oc1ccc(/C=N/Nc2ccccc2)cc1)c1ccccc1	20%	?	?	7%	?	-17%
